Source: ChEMBL document CHEMBL5308504, “Tm Shift (DSF) assay results for EUbOPEN Chemogenomics Library” (2023)
Several values for one entry are separate records, joined by “and”; a condition that tells them apart may be missing. Identical values can stand only once.

Legend:
[1] = target: Bromodomain-containing protein 4 (Homo sapiens) (UniProt O60885); settings: Compound concentration 20.0 uM, Protein concentration 2.0 uM, Result type QC Liability
[2] = target: T1, Transcription intermediary factor 1-alpha (Homo sapiens) (UniProt O15164); settings: Compound concentration 20.0 uM, Protein concentration 2.0 uM, Result type QC Liability
T1 sequence (whole entry): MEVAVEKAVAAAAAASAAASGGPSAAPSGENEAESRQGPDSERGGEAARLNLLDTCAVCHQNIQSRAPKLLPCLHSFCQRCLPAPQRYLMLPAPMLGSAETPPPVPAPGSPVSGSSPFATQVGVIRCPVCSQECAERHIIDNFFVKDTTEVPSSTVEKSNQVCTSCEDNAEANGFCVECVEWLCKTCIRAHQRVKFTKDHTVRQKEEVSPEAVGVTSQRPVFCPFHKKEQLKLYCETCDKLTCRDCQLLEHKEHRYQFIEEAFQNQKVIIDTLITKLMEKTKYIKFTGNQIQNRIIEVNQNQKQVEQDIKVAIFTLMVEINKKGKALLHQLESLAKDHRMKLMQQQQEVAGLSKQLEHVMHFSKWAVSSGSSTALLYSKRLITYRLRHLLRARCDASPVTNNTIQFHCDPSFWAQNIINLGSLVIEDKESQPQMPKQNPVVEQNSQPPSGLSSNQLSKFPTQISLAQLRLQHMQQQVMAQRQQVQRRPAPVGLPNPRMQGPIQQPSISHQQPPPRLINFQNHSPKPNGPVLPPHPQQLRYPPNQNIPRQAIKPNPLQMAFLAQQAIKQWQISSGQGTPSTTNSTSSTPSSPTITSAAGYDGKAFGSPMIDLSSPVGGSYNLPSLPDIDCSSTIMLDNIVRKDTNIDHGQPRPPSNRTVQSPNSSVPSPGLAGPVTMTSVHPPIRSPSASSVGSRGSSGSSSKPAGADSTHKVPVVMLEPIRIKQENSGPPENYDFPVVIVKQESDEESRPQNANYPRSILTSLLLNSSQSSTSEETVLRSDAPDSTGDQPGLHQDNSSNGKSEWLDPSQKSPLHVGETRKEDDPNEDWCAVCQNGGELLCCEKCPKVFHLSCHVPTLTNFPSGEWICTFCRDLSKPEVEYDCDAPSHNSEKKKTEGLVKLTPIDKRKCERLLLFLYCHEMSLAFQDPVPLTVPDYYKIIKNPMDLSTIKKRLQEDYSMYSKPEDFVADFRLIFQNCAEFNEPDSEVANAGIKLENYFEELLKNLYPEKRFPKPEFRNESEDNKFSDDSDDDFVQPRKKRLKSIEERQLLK

Row | Compound | ΔTm [1] | ΔTm [2]
1 | C=C1/C(=C\C=C2/CCC[C@]3(C)[C@@H]([C@H](C)CCCC(C)(C)O)CC[C@@H]23)C[C@@H](O)C[C@@H]1O | -7.29 °C | -4.59 °C
2 | CNC(=O)c1cc(C(=O)N[C@H]2[C@@H]3COC[C@@H]32)cc2c1O[C@H](CF)[C@H]2c1ccccc1 | – | -2.73 °C
3 | Cn1cc(C(=O)O)c2ccc(N3CCC(OCc4c(-c5c(Cl)cccc5Cl)noc4C4CC4)CC3)cc21 | -1.74 °C | -2.91 °C
4 | CCOC(=O)C1Cc2ccccc2CN1C(=O)c1ccc(SC)s1 (stereo not drawn) | -2.7 °C | -3.41 °C
5 | CN(c1ccc(C(F)(F)F)cc1)S(=O)(=O)c1ccc(C(=O)Nc2nc(-c3ccccn3)cs2)cc1 | 6.63 °C | 18.6 °C
6 | Cc1c(CCC(=O)O)cccc1NC(=O)[C@@H](c1ccc(-c2cncc(Cl)c2)c(F)c1)C1CCCC1 | 0.73 °C | 0.32 °C
7 | Nc1nc(-c2nn(Cc3ccccc3F)c3ncccc23)ncc1C1CC1 | 1.11 °C | 0.4 °C
8 | COc1ccc2c(O[C@@H]3C[C@H]4C(=O)N[C@]5(C(=O)O)CC5/C=C\CCCCC[C@H](NC(=O)OC5CCCC5)C(=O)N4C3)cc(-c3csc(NC(=O)C(C)C)n3)nc2c1C (stereo partly drawn) | – | 0.14 °C [middle of 4 runs]
9 | C=CC(=O)Nc1ccc(C(=O)Nc2[nH]nc3c2CN(C(=O)N[C@H](CN(C)C)c2ccccc2)C3(C)C)cc1 | 0.61 °C | -2.21 °C
10 | Cc1ncsc1-c1ccc(CNC(=O)[C@@H]2C[C@@H](O)CN2C(=O)[C@@H](NC(=O)C2(F)CC2)C(C)(C)C)c(OCCOc2ccc(CN3CCN(c4cc(-c5ccccc5O)nnc4N)CC3)cc2)c1 | 13.5 °C | 0 °C
11 | CC1(C)C(=O)N([C@H]2CCc3c(O)cccc32)c2nc(Nc3cccc(CN4CCCC4)c3)ncc21 | -2.45 °C | -2.64 °C
12 | Cn1nc(C(=O)NCc2ccc(C(=O)O)cc2)cc1-c1ccc2[nH]ccc2c1 | -0.1 °C | 0.43 °C
13 | COc1cc(OC)cc(-c2cc3cnc(N)nc3nc2NC(=O)NC(C)(C)C)c1 | -2.72 °C and 0.27 °C | -2.2 °C and -1.8 °C
14 | CC[C@H](CO)Nc1nc(Nc2cccc(-c3ccccn3)c2)c2ncn(C(C)C)c2n1 | -1.32 °C | -3.54 °C
15 | O=C1NC(=NCc2cccs2)SC1=Cc1ccc2ncccc2c1 | 0.38 °C | -1.13 °C
16 | CCn1c(CNC(=O)c2nc(Cl)cnc2N)[n+](CC)c2ccc(C(=O)N(C)CCN(C)C)cc21 | -0.61 °C | 0.2 °C
17 | COc1cc(-c2cncc(-c3ccc(N4CCN(C(C)C)CC4)cc3)c2C)cc(F)c1C(=O)N1CCCC1 | -3.15 °C | -3.48 °C
18 | CNC(=O)c1ccc2c(c1)ncn2-c1ccc(CC(=O)OC(C)(C)C)cc1 | -0.5 °C | -3.2 °C
19 | N=C(N)NCCC[C@@H](NC(=O)C(c1ccccc1)c1ccccc1)C(=O)NCc1ccc(CNC(N)=O)cc1 | 0.42 °C | 0.26 °C
20 | CCCCCCCN(CCc1ccc(SC(C)(C)C(=O)O)cc1)C(=O)Nc1ccc(F)cc1F | -1.9 °C | -3.36 °C
21 | C=CC[C@@H]1/C=C(\C)C[C@H](C)C[C@H](OC)[C@H]2O[C@@](O)(C(=O)C(=O)N3CCCC[C@H]3C(=O)O[C@H](/C(C)=C/[C@@H]3CC[C@@H](O)[C@H](OC)C3)[C@H](C)[C@@H](O)CC1=O)[C@H](C)C[C@@H]2OC | -1.85 °C | -0.9 °C
22 | CNC(=O)c1cc(C(=O)N[C@H]2[C@@H]3COC[C@@H]32)cc2c1O[C@@H](CF)[C@@H]2c1ccccc1 | – | -2.85 °C
23 | COCc1nc2cnc3cc(-c4c(C)noc4C)c(OC[C@H]4CCNC4)cc3c2n1[C@H](C)c1ccccc1 | – | -1.74 °C
24 | C/C=C1\C(=O)CC2C3CCC4=CC(=O)CC[C@]4(C)C3CC[C@]12C (stereo partly drawn) | -2.62 °C | -2.32 °C
25 | Cc1cc2c(-c3ccco3)cnc(N[C@H]3CCN(C)C[C@@H]3C(=O)NC3CCCCC3)c2[nH]c1=O | 3.29 °C | -2.71 °C
26 | CN(C)[C@H]1CC[C@H](Nc2ncc3ncnc(Nc4ccc(F)c(Cl)c4)c3n2)CC1 | -0.7 °C | -1.12 °C
